# Source: PubChem BioAssay (NCATS)
# Several values for one entry are separate records, joined by “and”; a condition that tells them apart may be missing. Identical values can stand only once. Inconclusive results are not listed. Entries that show only a call come without a potency. Unmarked numbers belong to inactive results. Activity calls are given as the source filed them. The call rests on the fitted dose curve; in most records, active means well fitted inhibition curve with a large enough effect; inconclusive means small, poorly fitted or top-dose-only effect; inactive means flat fitted curve, though single readings scatter.
# Tests used:
# NIH3T3 [1] = experiment: Cytotoxic Profiling of Annotated Libraries Using Quantitative High-Throughput Screening (AID 1296008); conditions: Five cell lines viability, CellTiter-Glo ATP luminescence, 48-72 h; max response: active compounds read low
# How it was run: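 Cytotoxicity was measured as CellTiter-Glo ATP luminescence, read after 10 min at room temperature. Compound treatment of the cells lasted 48 or 72 hr at 37 degrees Celsius in a qHTS format.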
# HACAT = experiment: qHTS assay to identify novel small-molecules to repurpose for Merkel cell carcinoma treatment (AID 1296009); conditions: MCC and control cell lines, CellTiter-Glo viability, 72 h; at 44.8 µM (top of the series) unless noted
# How it was run: (§1)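 Cell viability measured by CellTiter-Glo following 72 hr compound treatment at 37 degree celsius, with NPC and MIPE libraries tested in 8- and 11-point concentration series.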
# HEK293T = experiment: as above; conditions: MCC and control cell lines, CellTiter-Glo viability, 72 h; at 44.8 µM (top of the series)
# How it was run: as §1
# MCC-13 = experiment: as above; conditions: MCC and control cell lines, CellTiter-Glo viability, 72 h; series mostly up to 46 µM
# How it was run: as §1
# MCC-26 = experiment: as above; conditions: MCC and control cell lines, CellTiter-Glo viability, 72 h; series mostly up to 46 µM
# How it was run: as §1
# MKL-1 = experiment: as above; conditions: MCC and control cell lines, CellTiter-Glo viability, 72 h; series mostly up to 46 µM
# How it was run: as §1
# MKL-2 = experiment: as above; conditions: MCC and control cell lines, CellTiter-Glo viability, 72 h; series mostly up to 46 µM
# How it was run: as §1
# NIH3T3 [2] = experiment: as above; conditions: MCC and control cell lines, CellTiter-Glo viability, 72 h; at 44.8 µM (top of the series) unless noted
# How it was run: as §1
# UISO = experiment: as above; conditions: MCC and control cell lines, CellTiter-Glo viability, 72 h; series mostly up to 46 µM
# How it was run: as §1
# WaGa = experiment: as above; conditions: MCC and control cell lines, CellTiter-Glo viability, 72 h; series mostly up to 46 µM
# How it was run: as §1
# Further: nearly all actives have a fitted effect of over 60% in size.
# Potency means the concentration at half of the fitted maximal effect.
SMILES,outcome (NIH3T3 [1]),outcome (HACAT),outcome (HEK293T),Potency (MCC-13),Potency (MCC-26),Potency (MKL-1),Potency (MKL-2),outcome (NIH3T3 [2]),Potency (UISO),Potency (WaGa),max response (NIH3T3 [1]),Potency (NIH3T3 [1])
COc1ccccc1N1CCN(CCCNc2cc(=O)n(C)c(=O)n2C)CC1,inactive,inactive,inactive,inactive,inactive,inactive,inactive,inactive,inactive,inactive,,
O=C1NCC2(CCN(CCc3ccccc3)CC2)O1,inactive,inactive,inactive,inactive,inactive,inactive,inactive,inactive,inactive,inactive,,
Cc1cccc(C)c1OCC(C)N (stereo not given),inactive,inactive,inactive,inactive,inactive,inactive,inactive,inactive,inactive,inactive,,
CON=C(C(=O)N[C@@H]1C(=O)N2C(C(=O)OCOC(=O)C(C)(C)C)=C(C=Cc3scnc3C)CS[C@H]12)c1csc(N)n1,inactive,inactive,,inactive,inactive,inactive,inactive,inactive,inactive,,,
CC1CCC(C(=O)N(c2cc(C#CC(C)(C)C)sc2C(=O)O)C2CCC(O)CC2)CC1 (stereo not given),inactive,inactive,,inactive,inactive,inactive,inactive,inactive,inactive,inactive,-3.97%,
CCCNC(=O)NS(=O)(=O)c1ccc(Cl)cc1,inactive,inactive,inactive,inactive,inactive,inactive,inactive,inactive,inactive,inactive,,
Cn1c(N2CCCCS2(=O)=O)nc(C(=O)NCc2ccc(F)cc2)c(O)c1=O,inactive,inactive,,inactive,inactive,inactive,inactive,inactive,inactive,inactive,-0.0051%,
CCN(CC)CCNC(=O)c1ccc(N)cc1,inactive,inactive; activator,inactive,inactive,inactive,inactive,inactive,inactive,inactive,inactive,,
CC=CC(=O)N(CC)c1ccccc1C,,inactive,inactive,inactive,inactive,inactive,inactive,,inactive,,3.96%,
Nc1ncnc2c1ncn2[C@@H]1O[C@@H](CO)[C@H](O)[C@H]1O,,inactive,inactive,inactive,inactive,inactive,inactive,,inactive,inactive,-24.9%,
NC1CCC(Nc2nc(Nc3ccc(C(=O)N4CCCCC4)cc3)c3ncn(-c4cccc(F)c4)c3n2)CC1 (stereo not given),,inactive,inactive,inactive,,inactive,inactive,,inactive,inactive,4.66%,
O=c1ccn([C@@H]2O[C@H](CO)[C@H](O)[C@H]2O)c(=O)[nH]1,,inactive,inactive,inactive,,inactive,inactive,,inactive,inactive,-5.13%,
CCn1cc(C(=O)O)c(=O)c2ccc(C)nc21,,inactive,inactive,inactive,inactive,inactive,inactive,,inactive,inactive,-10.7% and -7.98%,
CN(C)CCC(c1ccccc1)c1ccccn1 (stereo not given),inactive,inactive,inactive,inactive,inactive,inactive,inactive,inactive,inactive,inactive,-1.68%,
CC(C)[C@H](CO)Nc1nc(Nc2ccc(C(=O)O)c(Cl)c2)c2ncn(C(C)C)c2n1,inactive,inactive,,inactive,,,,inactive [at 17.4 µM],,,-1.87%,
CCOC(=O)O[C@]1(C(=O)OCCl)CC[C@@H]2[C@H]3CCC4=CC(=O)C=C[C@]4(C)[C@@H]3[C@@H](O)C[C@@]21C,inactive,inactive,inactive,inactive,inactive,inactive,inactive,inactive,inactive,inactive,,
CC(=O)CCCCn1c(=O)c2c(ncn2C)n(C)c1=O,,inactive,inactive,inactive,inactive,inactive,inactive,,inactive,inactive,4.69% and 0.479%,
C[C@@H](O)[C@H]1C(=O)N2C(C(=O)O)=C(S[C@@H]3CN[C@H](C(=O)N(C)C)C3)[C@H](C)[C@H]12,,inactive,inactive,inactive,inactive,inactive,inactive,,inactive,inactive,-2.02% and 0.837%,
NC(N)=Nc1nc(CSCC/C(N)=N/S(N)(=O)=O)cs1,inactive,inactive,inactive,inactive,inactive,inactive,inactive,inactive,inactive,inactive,,
OC[C@@H](O)[C@H](O)[C@H](O)[C@@H](O)CO,inactive,inactive,inactive,inactive,inactive,inactive,inactive,inactive,inactive,inactive,,

SMILES,outcome (NIH3T3 [1]),outcome (HACAT),outcome (HEK293T),Potency (MCC-13),Potency (MCC-26),Potency (MKL-1),Potency (MKL-2),outcome (NIH3T3 [2]),Potency (UISO),Potency (WaGa),max response (NIH3T3 [1]),Potency (NIH3T3 [1])
C[N+]1(C)[C@@H]2CC(OC(=O)[C@H](CO)c3ccccc3)C[C@H]1[C@H]1O[C@@H]12 (stereo not given in full),,inactive,inactive,inactive,inactive,inactive,inactive,,inactive,inactive,-3.27%,
CCOC(=O)C1=C(N)Oc2ccc(Br)cc2C1C(C#N)C(=O)OCC (stereo not given),inactive,inactive,inactive,inactive,inactive,inactive,inactive,inactive,inactive,inactive,0.0498% and 4.88%,
NC(=O)c1ccc2nc(-c3ccc(Oc4ccc(Cl)cc4)cc3)[nH]c2c1,,inactive,,inactive,inactive,inactive,,,,,-2.72% and -4.33%,
COC(=O)[C@@H]1[C@H]2C[C@H]3c4[nH]c5ccccc5c4CCN3C[C@@H]2CC[C@@H]1O,inactive,inactive,,inactive,,inactive,inactive,inactive,inactive,inactive,-5.76%,
Cc1cnc(C(=O)O)c[n+]1[O-],,inactive,inactive,inactive,inactive,inactive,,,inactive,inactive,-3.95%,
NCCS,,inactive,inactive,inactive,inactive,inactive,inactive,,inactive,inactive,4.3%,
CC(=O)c1ccc(S(=O)(=O)NC(=O)NC2CCCCC2)cc1,,inactive,inactive,inactive,inactive,inactive,inactive,,inactive,inactive,-3.55%,
CC1(C)Cc2c(sc(NC(=S)NC(=O)c3ccccc3)c2C(=O)O)CO1,inactive,inactive,inactive,inactive,inactive,inactive,,inactive,inactive,inactive,,
CCCCCCCCCCCC1=C(O)C(=O)C=C(O)C1=O,,inactive,inactive,inactive,inactive,2.96 µM (active),,,inactive,2.96 µM (active),-3.68%,
O=C(O)C=Cc1ccc(O)c(O)c1,,,,,,,,,,,-24.2%,
NC(=O)NN=Cc1ccc([N+](=O)[O-])o1,inactive,inactive,,inactive,inactive,inactive,inactive,inactive,inactive,,,
CCN1CCC[C@H]1CNC(=O)c1cc(S(N)(=O)=O)ccc1OC,,inactive,inactive,inactive,inactive,inactive,inactive,,inactive,inactive,0.0033% and 0.419%,
C=C1C(=O)OC(CCCCCCCC)C1C(=O)O (stereo not given),,inactive,inactive,inactive,inactive,inactive,inactive,,inactive,inactive,2.38%,
CC(C)(C)c1cc(C(=O)O)c(NC(=O)Nc2ccc3[nH]ncc3c2)s1,inactive,inactive,,inactive,inactive,inactive,inactive,inactive,inactive,inactive,-6.15%,
CCOc1ccc(Nc2nc(-c3c(C)nc4ccccn34)cs2)cc1,,inactive,,0.0372 µM (active),0.0526 µM (active),,,,,,,5.3 nM (active) and 73.1 nM (active)
O=C1Nc2ccc(Cl)cc2C(C#CC2CC2)(C(F)(F)F)O1 (stereo not given),,inactive,,inactive,inactive,inactive,inactive,,inactive,inactive,-6.53%,
Cc1c[nH]c(C=C2C(=O)Nc3ccccc32)c1CCC(=O)O,,inactive,,inactive,,inactive,inactive,,,inactive,-18.5%,
CC(C)(C)COc1ccc(-n2cc(C(=O)O)cn2)cc1C#N,,inactive,,inactive,inactive,inactive,inactive,,inactive,inactive,3.94%,
CO[C@H]1C[C@@H]2CC[C@@H](C)[C@@](O)(O2)C(=O)C(=O)N2CCCC[C@@H]2C(=O)O[C@H]([C@H](C)C[C@@H]2CC[C@H](OP(C)(C)=O)[C@H](OC)C2)CC(=O)[C@H](C)C=C(C)[C@@H](O)[C@@H](OC)C(=O)[C@H](C)C[C@H](C)C=CC=CC=C1C,,inactive,,inactive,inactive,,inactive,,inactive,23.5 µM (active),4.15%,
CCC(CC)[C@H](NC(C)=O)[C@@H]1[C@H](O)[C@@H](C(=O)O)C[C@@H]1N=C(N)N,inactive,inactive,,inactive,inactive,inactive,inactive,inactive,inactive,inactive,,
